Twelve compounds from PubChem BioAssay can be followed below.

Where “and” joins values, the source holds several entries; their conditions need not be identical. Equal entries are not always repeated. Calls of active or inactive are those of the source.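 Rule for the calls, unless noted: active = compounds killing one labelled cell type while sparing the other, by normalised counts and ratio limits, not self-fluorescent; inactive = the rest.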

The target in assay [1] is 6-phosphogluconate dehydrogenase, decarboxylating (Homo sapiens) (UniProt P52209). The experiment in a line: inhibition of human phosphogluconate dehydrogenase – biochemical, recombinant enzyme, NADPH absorbance, primary screen (AID 1159550;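 active = at least 20% inhibition of 6-phosphogluconate dehydrogenase activity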). The following applies: recombinant 6PGD, NADPH absorbance 341 nm; at 10 µM; stronger effect = higher value.
A short description of assay [2]: EMT-state selective cytotoxicity in co-culture – imaging, PC-3E GFP, TEM4-18 mCherry, primary screen (AID 1345086).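 For all read-outs here: cells exposed to compound for 72 h before imaging.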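 For red/green cell ratio (normalised): normalised mesenchymal count divided by normalised epithelial count so high means epithelial killing.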 The note with it: PC-3E GFP / TEM4-18 mCherry co-culture, imaging cell counts, at 1 µM; for red/green cell ratio (normalised): actives lie on both sides, counts scaled to control wells, 1 = unselective.
A short description of assay [3]: P. berghei load reduction in hepatocytes – cell-based, HepG2, luciferase luminescence, HepG2 viability, primary screen (AID 624349; in the data active = parasite load remaining mostly below about 12%, no sharp cut-off; inactive = mostly above about 10%;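 note: 100% = mean of DMSO negative control wells on the same plate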). The following applies: P. berghei liver stage in HepG2, luciferase luminescence, concentration not given here; parasite load remaining: stronger effect = lower value; viability: measured here: HepG2 viability without parasites.
Assay [4] can be described thus: viability loss with induced miR-34 in A549 – imaging, A549 dox-inducible miR-34, nuclei and caspase counts, primary screen (AID 1347080;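 active = compounds whose cell count with miR-34 switched on is under 0.7 times the count with it off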). The note with it: A549 miR-34 inducible, Hoechst nuclei count, 48 h.
Assay [5] can be described thus: MELAS cybrid and Rieske KO viability enhancers – cell-based, MELAS cybrids, Rieske KO mouse fibroblasts, CellTiter-Glo, primary screen (AID 1508586;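 active = mean z-score across replicates of 1.96 or higher in either the MELAS or the Rieske mutant cell line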;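 note: z relative to plate mean and SD of compound and empty wells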). The following applies: low glucose.
In assay [6] the target is Mitogen-activated protein kinase 7 (Homo sapiens) (UniProt Q13164). The experiment in a line: Gal4-ERK5 driven luciferase induction – cell-based, HTS, primary screen (AID 1508626;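 active = luciferase signal above three times the same-plate solvent-only control wells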;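 note: luciferase driven by Gal4-ERK5 fusion binding five Gal4 sites before minimal TATA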). The following applies: HeLa Gal4-ERK5 transactivation, 18 h, at 5 µM, stronger effect = higher value.
Assay [7] can be described thus: galactose survival enhancers in mitochondrial complex I cybrids – cell-based, galactose medium, ATP luminescence, primary screen (AID 1645843;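 active = z-score of at least 1.8 in each of two replicates, scored against plate mean and spread of sample wells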;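 note: positive z means more ATP and so rescue of galactose-driven cybrid death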). The note with it: complex I mutant cybrid cells, 72 h, stronger effect = higher value.
Assay [8] in a line: compounds altering circadian rhythm period length – cell-based, LOPAC library, luminescence reporter (AID 2774; call rule not given here;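 note: values are relative to mean of DMSO wells on each plate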). The following applies: circadian reporter cells, at 7 µM, actives lie on both sides.
Assay [9] concerns Hepatitis C virus NS3 helicase. The experiment in a line: blockers of NS3h binding to ssDNA – biochemical, fluorescence polarization, LOPAC1280 library, primary screen (AID 687035; in the data active = inhibition above about 37%). The note with it: Purified HCV NS3 helicase, Cy5-dT15 ssDNA binding fluorescence polarization; stronger effect = higher value; concentration not given here.
Assay [10] is described as follows: blockers of cellular phospholipid synthesis – cell-based, LOPAC library, screen 4, primary screen (AID 1347384; call rule not given here). The following applies: animal cells, phospholipid biosynthesis inhibition screen; at 10 µM.
Setting [11] is: measured here: epithelial PC-3E GFP cell survival.
The mark [12] stands for this setting: measured here: mesenchymal TEM4-18 mCherry cell survival.
The mark [13] stands for this setting: stronger effect = lower value, cell number ratio, induced over uninduced.
The mark [14] stands for this setting: measured here: relative caspase fold change +Dox/-Dox.
Setting [15] is: measured here: total cells with miR-34 induction, stronger effect = lower value.
Setting [16] is: measured here: total cells without miR-34 induction.

6-phosphogluconate dehydrogenase, decarboxylating (Homo sapiens), sequence (P52209 whole entry, looked up): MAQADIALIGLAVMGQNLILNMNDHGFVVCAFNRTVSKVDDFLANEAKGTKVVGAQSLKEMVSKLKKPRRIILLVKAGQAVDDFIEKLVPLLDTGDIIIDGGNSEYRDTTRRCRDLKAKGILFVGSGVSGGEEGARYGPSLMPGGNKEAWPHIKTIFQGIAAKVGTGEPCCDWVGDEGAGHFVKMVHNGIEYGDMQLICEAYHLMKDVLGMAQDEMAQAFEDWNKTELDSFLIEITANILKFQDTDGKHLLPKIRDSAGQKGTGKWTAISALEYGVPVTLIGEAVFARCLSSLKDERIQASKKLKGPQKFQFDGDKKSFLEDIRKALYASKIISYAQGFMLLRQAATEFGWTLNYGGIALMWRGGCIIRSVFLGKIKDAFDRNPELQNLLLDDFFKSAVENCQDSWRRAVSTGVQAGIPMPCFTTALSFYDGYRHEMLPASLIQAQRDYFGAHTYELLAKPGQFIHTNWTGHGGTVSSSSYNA
Mitogen-activated protein kinase 7 (Homo sapiens), sequence (Q13164 whole entry, looked up, the tested form may be a part): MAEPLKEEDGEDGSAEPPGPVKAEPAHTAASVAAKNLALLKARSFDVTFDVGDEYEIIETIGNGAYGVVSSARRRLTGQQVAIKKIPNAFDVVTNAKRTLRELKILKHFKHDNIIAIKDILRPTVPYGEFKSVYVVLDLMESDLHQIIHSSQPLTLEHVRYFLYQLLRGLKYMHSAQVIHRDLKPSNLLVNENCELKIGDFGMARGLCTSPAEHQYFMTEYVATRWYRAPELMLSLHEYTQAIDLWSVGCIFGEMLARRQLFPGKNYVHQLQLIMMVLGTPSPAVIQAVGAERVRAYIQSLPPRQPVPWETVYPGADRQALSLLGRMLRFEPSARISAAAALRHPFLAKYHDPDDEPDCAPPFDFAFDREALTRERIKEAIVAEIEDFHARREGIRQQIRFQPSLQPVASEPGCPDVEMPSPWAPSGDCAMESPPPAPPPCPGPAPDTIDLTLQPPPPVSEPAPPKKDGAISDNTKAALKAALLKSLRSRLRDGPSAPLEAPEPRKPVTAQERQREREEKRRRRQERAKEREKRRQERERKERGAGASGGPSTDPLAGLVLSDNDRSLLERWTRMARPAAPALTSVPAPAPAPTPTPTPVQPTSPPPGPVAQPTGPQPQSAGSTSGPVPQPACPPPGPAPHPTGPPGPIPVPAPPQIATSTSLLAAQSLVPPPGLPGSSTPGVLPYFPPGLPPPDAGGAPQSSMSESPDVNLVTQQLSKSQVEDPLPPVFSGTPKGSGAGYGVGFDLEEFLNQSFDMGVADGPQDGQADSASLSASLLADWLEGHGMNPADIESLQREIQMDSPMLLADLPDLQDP

In general, inhibition refers to the change of the read-out against control, counted positive when it falls. Consider `O=c1ccc2ccc(O)cc2o1`, for which, in [1], the inhibition was 5.77% (inactive). Further, the red/green cell ratio (normalised) in assay [2] is 0.88 (inactive). Besides, the normalised cell number stood at 1.05 in assay [2] (setting [11]) and 0.93 in assay [2] (setting [12]).
The like results for `N.N.O=C([O-])C1(C(=O)[O-])CCC1.[Pt+2]` were, in that order, -2.44% (inactive), 0.96 (inactive), 1.09 and 1.04.
For `CC1CC[C@@]2(OC1)O[C@H]1CC3C4CC[C@@H]5C[C@@H](O)CC[C@]5(C)C4CC[C@]3(C)[C@H]1[C@@H]2C` (some centres not stated), the inhibition in assay [1] was -2.11% (inactive). The red/green cell ratio (normalised) in assay [2] was 1.16 (inactive). Also, the normalised cell number in assay [2] (setting [11]) turned out to be 1.03; in assay [2] (setting [12]) it was 1.2.
The like results for `COc1cc(-c2coc3cc(OCc4ccccc4)c(OC)c(O)c3c2=O)cc(OCc2ccccc2)c1OC` were, in that order, 16.5% (inactive), 0.82 (inactive), 1.05 and 0.86.
In the same order, the values of `O=C(O)c1cc(=O)c(O)c2c(O)c(O)ccc2c1` are 31% (active), 0.86 (inactive), 1.29 and 1.11.
The like results for `CC1NC(=O)NC1=O` (configuration not stated) were, in that order, -12% (inactive), 0.85 (inactive), 0.94 and 0.79.
What is called viability is the share of living cells, or the viability signal relative to a control. For the compound `CCCCCCCCCCCC1=C(O)C(=O)C=C(O)C1=O`, the parasite load remaining in assay [3] is 136% (inactive). For the same compound, the viability in assay [3] was 84.4%. The inhibition in assay [1] was 15% (inactive). The red/green cell ratio (normalised) in [2] was 0.91 (inactive). Also, the normalised cell number was found to be 1.09 in assay [2] (setting [11]) and 1 in [2] (setting [12]). The fold change was 0.793 (inactive) and 1.27 (inactive) in assay [4] (setting [13]); 2.63 and 0.764 in assay [4] (setting [14]). Also, the cell count was 7270 and 2440 in [4] (setting [15]); 9160 and 1930 in assay [4] (setting [16]). Moreover, the z-score in assay [5] (MELAS cybrid survival, CellTiter-Glo 48 h, stronger effect = higher value) is -0.242 (inactive); in assay [5] (Rieske KO mouse fibroblast survival, CellTiter-Glo 72 h), -0.154; in assay [7], -0.595 (inactive). The luciferase signal in assay [6] is 40 AU (inactive).
Take `C=CCCCCCCCCCCCC(O)CC(O)CO` (configuration not stated) (tested in a mixture with another compound): the inhibition in assay [1] is -8.17% (inactive). Further, the red/green cell ratio (normalised) in assay [2] is 0.87 (inactive). Also, the normalised cell number in assay [2] (setting [11]) was determined as 1.32; in [2] (setting [12]), 1.14.
On to `Cc1cc(=O)oc2cc(O)cc(O)c12`, for which, in assay [1], the inhibition was 3.6% (inactive). In [2], the red/green cell ratio (normalised) was 0.8 (inactive). Moreover, the normalised cell number was determined as 1.18 in [2] (setting [11]) and 0.94 in assay [2] (setting [12]).
The like results for `COc1cccc2c1CCC1CC(=O)CC[C@]21C` (some centres not stated) were, in that order, -1.22% (inactive), 0.76 (inactive), 1 and 0.76.
With `COc1cc(OC)c(-c2c(OC)cc(OC)cc2OC)c(OC)c1`, the inhibition in [1] was 11.7% (inactive). The red/green cell ratio (normalised) in [2] is 1.06 (inactive). Also, the normalised cell number in assay [2] (setting [11]) was 0.99; in assay [2] (setting [12]) it was 1.04.
Take `CCCCOc1cc(CC2CNC(=O)N2)ccc1OC` (configuration not stated): the period change in assay [8] was 0.115 h (inactive). Further, the inhibition in [9] was -2% (inactive); in [1], 1.84% (inactive). Also, in [2], the red/green cell ratio (normalised) is 1.01 (inactive). Besides, the normalised cell number in assay [2] (setting [11]) is 1.14; in [2] (setting [12]), 1.15. The fold change is 0.994 (inactive) and 1.05 (inactive) and 0.91 (inactive) in assay [4] (setting [13]); 1.87 and 1.3 and 0.769 in assay [4] (setting [14]). Besides, the cell count in [4] (setting [15]) was 10200 and 6130 and 8720; in [4] (setting [16]) it was 10300 and 5830 and 9590. For the same compound, the result in assay [10] was inactive. The luciferase signal in assay [6] was 60 AU (inactive). The z-score in [7] is 0.26 (inactive) and -0.055 (inactive).
